Bioassay records as filed in PubChem.
TGFb SMAD3 inh – inhibitors of TGF-b signaling | HepG2 CAGA-GFP TGF-b/SMAD3 reporter, GFP fluorescence, 18 h; TGF-beta stimulated, 500 pg/mL final | Potency, µM (top dose mostly 46.1 µM), without a hit: at the top dose activity, negative = inhibition, most hits filed as inhibitors | hit rate 1.2% among 410,000 | AID 588855; further: on the % scale 0 is the no-effect control and ±100 the full control effect; nearly all actives have a fitted effect of over 65% in size
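Inhibition of TGF-beta-driven CAGA-GFP reporter expression in HEPG2 cells is measured by cellular GFP fluorescence after 18 h stimulation with 500 pg/mL recombinant TGF-beta in 1% FBS medium at 37 degrees C.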
ATXN2 expr inh – ATXN2 expression inhibition. HEK-293 ATXN2-luciferase reporter, luminescence, 24 h. Potency, µM (series often up to 57 µM), inactives show top-dose activity change, negative = inhibition, actives largely listed as inhibitors. hit rate 0.72% among 360,000. AID 1745845; further: on the % scale 0 is the no-effect control and ±100 the full control effect; nearly all actives have a fitted effect of over 55% in size
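qHTS (up to 57 uM final) was run with 24 h compound exposure of reporter cells at 37 °C. Each well was multiplexed: SteadyGlo luminescence measured ATXN2-luciferase expression after a fluorogenic Gly-Phe-AFC viability readout (25 uM final).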
GLP1R inv ag – acts as inverse agonist at human GLP-1 receptor; P43220; HEK293 GLP-1R CRE-luciferase, luminescence, 24 h; GLP-1R form is constitutively active; Potency, µM (highest dose often 38.3 µM), for the others: top-dose activity change, negative = inhibition, usual class: inhibitors; hit rate 1.6% among 410,000; AID 624417; further: on the % scale 0 is the no-effect control and ±100 the full control effect; nearly all actives have a fitted effect of over 55% in size
Target sequence (P43220 whole entry, looked up): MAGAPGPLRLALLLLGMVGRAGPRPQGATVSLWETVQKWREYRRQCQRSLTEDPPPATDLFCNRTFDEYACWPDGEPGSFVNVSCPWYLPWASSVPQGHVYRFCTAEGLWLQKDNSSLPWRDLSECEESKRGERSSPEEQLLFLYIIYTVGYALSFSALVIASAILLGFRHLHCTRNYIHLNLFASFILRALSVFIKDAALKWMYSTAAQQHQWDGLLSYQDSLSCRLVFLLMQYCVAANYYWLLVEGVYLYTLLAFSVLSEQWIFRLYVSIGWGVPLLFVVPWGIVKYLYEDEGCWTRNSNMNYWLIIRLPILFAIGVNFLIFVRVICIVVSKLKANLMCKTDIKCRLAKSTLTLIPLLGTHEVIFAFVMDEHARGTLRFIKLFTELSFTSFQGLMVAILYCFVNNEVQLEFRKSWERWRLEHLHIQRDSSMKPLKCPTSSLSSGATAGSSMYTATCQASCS
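Inverse agonism was detected as reduced cAMP-driven luciferase luminescence after 24 h compound treatment. The cells were HEK293 clones expressing constitutively active human GLP-1R with the reporter. Reporter-only and GPR119 cell lines served as counterscreen controls.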
GLP-1R agonist – agonists of human GLP-1 receptor. HEK293 GLP-1R CRE-luciferase, luminescence, 4-6 h; cells express a hypersensitive GLP-1R form. Potency, µM (series often up to 45.6 µM), for the others: at the top dose activation, actives largely listed as activators. P43220. hit rate 0.007% among 380,000; further: % of control where 0% means no effect
HepG2 tox – counter-screen for TGF-b inhibitors: cytotoxicity in HepG2 cells; HepG2 CAGA-GFP viability, ATP luminescence, 18 h; Potency, µM (series often up to 46.1 µM), without a hit: at the top dose activity change, negative = cytotoxicity, most hits filed as cytotoxic; AID 588856; hit rate 0.76% among 410,000
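CellTiter-Glo luminescence gave cytotoxicity after 18 hours at 37 degrees C. The cells were HepG2 CAGA-GFP in 1% FBS DMEM, stimulated with 500 pg/mL TGF-beta after compound addition. %Activity was normalised to no-cell wells (complete cell-killing) and DMSO (no toxicity), and curves were fitted and classified.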
ATXN viability – reduces viability in counter-screen for ATXN expression inhibitors; Potency, µM (doses to about 56.7 µM), most hits filed as cytotoxic; hit rate 0.49% among 400,000; AID 651635; S2 cells (HEK-293 line with an ATXN2-luciferase reporter) viability, CellTiter-Fluor protease fluorescence, 24 h; further: nearly all actives have a fitted effect of over 40% in size
The depositor's hits bear a star; i = inactive; ? = inconclusive; . = no result given; [ ] = dose if it differs, or a comment. Rows were chosen to be rich in hits. Some 3.7% of all compounds tested hit in one or more screens of this group. The call rests on the fitted dose curve; in most records, active means well fitted curve in the direction sought with a large enough effect; inconclusive means small, poorly fitted or top-dose-only effect, or another doubt; inactive means no such curve, though single readings can be large; an effect the other way counts as inactive or inconclusive. Potency means the concentration at half of the fitted maximal effect.

SMILES	TGFb SMAD3 inh	ATXN2 expr inh	GLP1R inv ag	GLP-1R agonist	HepG2 tox	ATXN viability
NC[C@H]1O[C@H](O[C@H]2[C@H](O[C@@H]3O[C@H](CO)[C@@H](O)[C@H]3O)C(O)[C@H](N)C[C@@H]2N)[C@H](N)[C@@H](O)[C@@H]1O (stereo partly drawn)	.	-0.6%[11.3 µM]	.	.	.	i[11.3 µM]
CN1CCN(c2ccc(NC(=O)COc3ccc4ccccc4c3)cc2)CC1	-8.7%	-14.4%	7.08µM*	20.7%	-8.6%	i
O=C(NCCCc1cnc[nH]1)NCCCN(Cc1ccc(Cl)cc1)c1ccc(Br)cn1	?	.	.	.	-57.5%	.
CCOC(=O)c1cccc(NC(=O)C2CCCN(c3nnc(C)c4c(C)n(-c5ccccc5)nc34)C2)c1 (stereo not drawn)	-20.8%	-16.3%	13.5%	.	-3.5%	?
Cc1cc(/C=N/n2cnnc2)c(C)n1-c1ccc(OCc2ccccc2F)cc1	11.2µM*	?	?	4.8%	12.6µM*	i
Cc1[nH]c2ccccc2c1/C=C/c1nccc2ccccc12	-16.8%	.	.	.	-52.2%	.
CCOc1ccc(-c2cc(C(=O)Nc3ccc(C)c(NS(C)(=O)=O)c3)[nH]n2)c(C)c1	-20.3%	0.0%	7.08µM*	-2.6%	-29.2%	?
COc1cc(S(N)(=O)=O)cc(C(=O)O)c1OC	.	4.3%	.	.	.	i
CC(C)(CNC(=O)c1cnn(-c2nccc(-c3cccs3)n2)c1C1CC1)N1CCOCC1	.	.	.	.	.	i
Oc1c(C(Nc2ccccn2)c2ccccc2)ccc2cccnc12 (stereo not drawn)	-18.8%	.	.	.	-30.9%	.
COc1ccc(OCC(O)CNCCOc2ccccc2OC)c(C(C)(C)C)c1 (stereo not drawn)	12.6µM*	.	12.6µM*	-1.4%	-116.5%	.
CC(=O)N[C@@H](CCC(N)=O)C(=O)O	.	5.4%	.	.	.	i
Cn1cc(SCC(=O)Nc2nc3ccccc3s2)c2ccccc21	-24.0%	25.1µM*	10µM*	-13.9%	-40.1%	i
CC(C)(O)C#Cc1ccc(CN2CCc3nnc(CNC(=O)c4cccc(F)c4)n3CC2)cc1	.	.	.	.	.	i
COc1ccc(Nc2c(-c3ccc(C)o3)nc3cc(C)ccn23)cc1	?	-33.5%	?	.	-54.1%	?
Cc1ccc(-c2c(C(=O)N/N=C/c3c[nH]c4ccccc34)nnn2-c2nonc2N)cc1	?	.	3.16µM*	-4.2%	-60.8%	?
COc1ccc(/C=C/c2nccc3ccccc23)cc1OC	?	.	.	.	-25.4%	.
CCc1cccc(NC2c3ccccc3C(=O)N2c2ccc(C)cn2)c1 (stereo not drawn)	-16.5%	-14.0%	12.6µM*	0.1%	-19.8%	i
CCN(CC)C(=O)c1sc2c(c1C)c(=O)n(CCc1ccccc1)c(=O)n2Cc1ccc(C)cc1	?	?	?	.	-32.5%	?
CN1C(=O)C[C@@H](C(=O)N[C@@H](Cc2cnc[nH]2)C(=O)N2CCC[C@H]2C(N)=O)NC1=O	.	.	.	-2.2%	.	.
COC(=O)c1cc(C(=O)N2CCN(c3cccc(C)c3C)CC2)cc([N+](=O)[O-])c1	-26.1%	?	3.98µM*	11.3%	-20.7%	i
Cc1ccc(C(=O)O/N=C(\N)c2ccccn2)c(Cl)c1	-13.6%	.	1.12µM*	-8.4%	-73.9%	?
